This note sets out measurements from PubChem BioAssay AID1745849 (National Center for Advancing Translational Sciences (NCATS), 2022).

Each structure is given as a SMILES string. The whole screen tested about 2,100 compounds, of which about 320 (15%) were called active. Inconclusive results (about 52%) are left out. The call rests on the fitted dose curve; in most records, active means well fitted cell-killing curve with a large enough effect; inconclusive means small, poorly fitted or top-dose-only effect, or effect the other way; inactive means flat fitted curve, though single readings scatter. The list shows a part of the results. A call without a number means that no potency is given here.
Potency means the concentration at half of the fitted maximal effect.

The nature of this assay: Viability Counterscreen for CMV-Luciferase Assay of Inhibitors of ATXN expression. Further: nearly all actives have a fitted effect of over 55% in size. The settings on record: HEK-293 CMV-luciferase cells viability, protease fluorescence, 24 h. Put shortly:
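HEK-293 cells stably expressing a CMV-luciferase reporter were exposed to compounds at several concentrations for 24 hr at 37 degree C. Viability was read as Gly-Phe-AFC fluorescence (25 uM final, 30 min). SteadyGlo luminescence was then measured after 5 min.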
For orientation: The purpose of a counterscreen is to sort out artefacts and off-target activity.
In the case of `CCOC(=O)C1=CCN(S(=O)(=O)c2ccc(C)cc2)C1c1cccc(Cl)c1` (configuration not stated), the Potency result is “inactive”.

For the compound `COc1cc(OC)c(C(=O)C=Cc2ccc(OC)c(OC)c2)c(OC)c1`, the Potency was 20 µM (active).

`COc1ccc2c(c1)C(SCC(=O)NCCc1ccc(Cl)cc1)CC(C)(C)O2` (configuration not stated): the Potency result is “inactive”.

Consider `COc1cc2c(C(=O)N3CCOCC3)c(CSc3ccccc3)n(C)c2cc1Br`, for which the Potency result was “inactive”.

`Cn1c(SCc2ccc(C(C)(C)C)cc2)nnc1C1COc2ccccc2O1` (configuration not stated): the Potency entry was “inactive”.

As to `COc1ccc(C)cc1NC(=O)CSc1ccc(-c2ccccn2)nn1`, the Potency is 12.6 µM (active).

In the case of `NS(=O)(=O)c1ccc(Nc2nc(-c3ccc(F)cc3)cs2)cc1`, the Potency entry was “inactive”.

With `Cc1cc(C)c(C(=O)N2CCCC(N3CCN(c4cccc(C(F)(F)F)c4)CC3)C2)o1` (configuration not stated), the Potency result is “inactive”.

As to `CC(=O)NC(c1cccs1)c1cc([N+](=O)[O-])c2cccnc2c1O` (configuration not stated), the Potency was 11.2 µM (active).

For `COC(=O)c1c(NC(=O)/C=C/C(=O)O)sc(C)c1-c1ccc(C(C)C)cc1`, the Potency was 20 µM (active).

For the compound `C/C(=C\C(=O)c1ccc(Br)cc1)NNC(=O)c1ccc(O)cc1`, the Potency is 12.6 µM (active).

`Cc1cccc(OCCn2cc(/C=N/NC(=O)c3ccncc3)c3ccccc32)c1`: the Potency entry is “inactive”.

With `COC1=C(C)C(O)=C(C(=O)/C=C/c2ccccc2)C(=O)C1(C)C`, the Potency result was “inactive”.

Consider `Cc1nc2ccc(NC(=O)c3ccc(S(=O)(=O)N(C)c4ccccc4)cc3)cc2s1`, for which the Potency entry was “inactive”.

Turning to `O=C(NCc1ccco1)c1ccc(-c2cccc(Cl)c2)o1`, the Potency entry was “inactive”.

As to `CN(C)C(=O)c1cccc(-c2cnc3c(NC=O)cc(-c4ccc(F)cc4)cn23)c1`, the Potency entry is “inactive”.

Consider `O=S(=O)(c1ccc2nc(COc3ccc(Cl)cc3Cl)[nH]c2c1)N1CCOCC1`, for which the Potency result is “inactive”.

On to `CCC(C)n1cnc2c(c1=O)c1nc3ccccc3nc1n2-c1ccc2c(c1)OCCO2` (configuration not stated), for which the Potency result was “inactive”.

`O=C(N/N=C/c1cc([N+](=O)[O-])ccc1O)c1cc(-c2ccccc2)nc2ccccc12`: the Potency was 2.51 µM (active).

Regarding `CCCCC(=O)NNC(=S)NC(=O)c1ccc(C)cc1`, the Potency entry was “inactive”.

`CCN(CC)S(=O)(=O)c1ccc(C(=O)Nc2ccc(Cc3ccncc3)cc2)cc1`: the Potency result was “inactive”.

Turning to `CC(=O)c1cc(CN2CCC(C(=O)Nc3cccc(-c4cscn4)c3)CC2)cs1`, the Potency entry was “inactive”.

For `O=C(Nc1ccc(Br)cc1)c1cccc(OC(=S)N2CCOCC2)c1`, the Potency entry was “inactive”.

Turning to `CC(=O)C(C(C)=O)c1c(Cl)c(O)c(O)c2c(C(=O)c3ccccc3)coc12`, the Potency is 7.08 µM (active).

In the case of `CCOC(=O)C1CCN(c2ncnc3c2cnn3-c2ccc(Cl)cc2)CC1`, the Potency entry is “inactive”.

As to `Cc1ccc(C(=O)N(CCCN(C)C)c2nc3ccc(Cl)cc3s2)cc1C`, the Potency is 22.4 µM (active).

As to `CCOc1ccc(S(=O)(=O)NCCC(=O)N2CC=C(c3ccccc3)CC2)cc1`, the Potency result is “inactive”.

As for `CC(C)C(=O)NC(c1cccc([N+](=O)[O-])c1)c1ccc2cccnc2c1O` (configuration not stated), the Potency is 3.16 µM (active).

As to `Cc1ccc(NC(=O)COc2ccc(/C=C3/SC(=Nc4ccccc4)N(Cc4cccnc4)C3=O)cc2)cc1`, the Potency is 17.8 µM (active).

Turning to `c1ccc(Cn2c(-c3ccccc3)c[n+]3c2SCCC3)cc1`, the Potency entry is “inactive”.

For `COc1ccccc1-c1ccc2c(c1)C(C)(Cc1cccc(F)c1)C(=O)N2` (configuration not stated), the Potency result was “inactive”.

As to `CCOC(=O)/C=C/C(=O)Nc1ccc(Oc2ccccc2)cc1`, the Potency entry is “inactive”.

Consider `Cn1c(=O)c(C#N)c(-c2ccc(F)cc2)c2cc(C(=O)c3cc(Cl)cc(Cl)c3O)cnc21`, for which the Potency entry was “inactive”.

For the compound `Cc1[nH]n(-c2ccccc2)c(=O)c1C=Nc1cccc2cccnc12`, the Potency result was “inactive”.

As to `Cc1cc(OCC(=O)Nc2ccc(Br)cc2)cc2c1C(=O)CC(C)(C)O2`, the Potency result is “inactive”.

`CC(C)Nc1nc(NC(C)C)nc(N(C#N)CCOc2ccc(Cl)cc2Cl)n1`: the Potency result is “inactive”.

`O=C(N/N=C/c1cc(Br)ccc1O)C(c1ccncc1)N1CCOCC1` (configuration not stated): the Potency entry was “inactive”.

In the case of `CN(C)CCCN(C(=O)c1ccc(S(=O)(=O)N(C)Cc2ccccc2)cc1)c1nc2cc3c(cc2s1)OCO3`, the Potency was 22.4 µM (active).

Consider `O[C@@H]1[C@@H](O)C=C2CCN3Cc4cc5c(cc4[C@H]1C23)OCO5` (some centres not stated), for which the Potency was 6.31 µM (active).

`O=C(COC(=O)c1cc([N+](=O)[O-])ccc1N1CCOCC1)Nc1ccc(Cl)cn1`: the Potency is 14.1 µM (active).

For the compound `O=C(Nc1cccc(Br)c1)Oc1cccc2cccnc12`, the Potency entry is “inactive”.

On to `O=c1cnnc(N/N=C/c2ccccn2)[nH]1`, for which the Potency is 1.58 µM (active).

As to `CCCCC/C=C/C1=CC(=O)C[C@H](c2ccc(OC)c(OC)c2)C1`, the Potency entry is “inactive”.

As for `CCn1c(C)nc2cc(C(=O)N/N=C(\C)c3ccc(OC)cc3O)ccc21`, the Potency entry is “inactive”.

Take `CCn1ccnc1CN1CCCC(C(=O)c2ccc3cc(OC)ccc3c2)C1` (configuration not stated): the Potency result is “inactive”.

Consider `CCN(CC)C(=O)c1cccc(-c2csc(C(C)(O)c3cccc(F)c3)n2)c1` (configuration not stated), for which the Potency result is “inactive”.

As for `CCNc1ccc(Br)cc(C(=O)/C=C/c2ccccc2Cl)c1=O`, the Potency result is “inactive”.

`OC(c1ccccc1)(c1nc(-c2ccc3ccccc3c2)cs1)C(F)(F)F` (configuration not stated): the Potency entry is “inactive”.

As for `CN1CCN(c2nc(-c3ccccn3)nc3ccccc23)CC1`, the Potency entry was “inactive”.

As to `c1cnc2c(c1)ccc1cccnc12`, the Potency is 5.01 µM (active).

On to `COc1ccc(N2CCN(c3cc(C)nc4ccc(OC)cc34)CC2)cc1`, for which the Potency entry was “inactive”.

On to `c1ccc(COc2ncnc3c2ncn3CCCN2CCN(Cc3cccc4ccccc34)CC2)cc1`, for which the Potency is 25.1 µM (active).

For `COc1cc(/C=C/C(O)=C/C(=O)/C=C/c2ccc(O)cc2)ccc1O`, the Potency entry was “inactive”.

Consider `O=C(CCc1ccccc1)NNC(=O)c1cc(Cl)ccc1O`, for which the Potency entry was “inactive”.

Take `CN1CCN(C2Cc3cc(Cl)ccc3Sc3cc(F)ccc32)CC1` (configuration not stated): the Potency result was “inactive”.

On to `CCN(CC)CCNc1ccc(CO)c2sc3ccccc3c(=O)c12`, for which the Potency is 25.1 µM (active).

With `Clc1c(Cl)c(Cl)c2n[nH]nc2c1Cl`, the Potency entry was “inactive”.

On to `O=C(NC1CCN(Cc2ccccc2)CC1)c1cccc(S(=O)(=O)Nc2ccc(SC(F)F)cc2)c1`, for which the Potency result is “inactive”.

For the compound `N#Cc1c(NCCN)nc(-c2ccco2)c2c1CCCC2`, the Potency result is “inactive”.

Consider `O=C(c1ccc(Cl)s1)N1CCN(c2nc3ccccc3s2)CC1`, for which the Potency result is “inactive”.

Consider `CCCC/C(C)=N/NC(=O)c1cn(-c2ccccc2)nc1-c1ccccc1`, for which the Potency entry is “inactive”.

With `COc1ccccc1C(CCNCc1ccccc1)c1ccc(OC(C)C)cc1` (configuration not stated), the Potency entry is “inactive”.
